# Test system: PhhR/P_H16_RS18365 L-phenylalanine biosensor (pEH137)
# Test: relative induction of RFP reporter vs primary effector; higher = stronger activation
# Details: inducer concentration 5 mM; 6 h; Cupriavidus necator H16; minimal medium + 0.4% gluconate
# Protocol: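 Orthogonality screen of 21 primary inducers against 21 transcription factor/inducible promoter–mRFP biosensors in C. necator H16 in minimal medium, robotic 96-well format, 5 mM inducer, 30 °C. OD-normalised RFP fluorescence was read 6 h later and expressed as relative induction (%) = 100 × (FL compound − FL uninduced)/(FL primary inducer − FL uninduced); mean of n=4. Cognate pairs (100% by definition) omitted.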
row,Compound,relative induction of RFP reporter
1,N[C@@H](Cc1ccc(O)cc1)C(=O)O [L-tyrosine],-0.541%
2,O=C(O)C1CCCCC1 [cyclohexane-1-carboxylate],-0.0509%
3,OC1OC[C@H](O)[C@H](O)[C@H]1O (mixture of isomers) [L-arabinose],-0.00622%
4,NCCC(=O)O [β-alanine],-0.6%
5,Nc1ccccc1C(=O)C[C@H](N)C(=O)O [L-kynurenine],-0.316%
6,O=C(O)c1ccccc1O [salicylate],-0.155%
7,C=CC(=O)O [acrylate],-0.318%
8,O=c1[nH]c(=O)c2nc[nH]c2[nH]1 [xanthine],-0.134%
9,CC(=O)C(C)O (configuration not stated) [acetoin],-0.273%
10,"O=C(O)c1ccc(O)c(O)c1 [3,4-dihydroxybenzoate]",-0.638%
11,O=C(O)C(=O)c1ccccc1 [phenylglyoxylate],-0.366%
12,O=CO [formate],-0.0153%
13,C=C(CC(=O)O)C(=O)O [itaconate],-0.415%
14,O=C(O)CCO [3-hydroxypropanoate],-0.273%
15,O=C(O)c1ccccc1 [benzoate],-0.383%
16,O=C(O)CS(=O)(=O)O [sulfonatoacetate],-0.174%
17,O=C(O)C(O)C(O)C(=O)O (configuration not stated) [tartrate],0.258%

# From the supplement of paper PMC7057948, “A genome-wide approach for identification and characterisation of metabolite-inducible systems” (Nature Communications, 2020)
